Bioassay records deposited in PubChem BioAssay by National Center for Advancing Translational Sciences (NCATS).
KAT2A inh: GCN5L2 (KAT2A) acetyltransferase inhibition; 390,000 compounds, 0.21% hits; GCN5L2 HAT assay, ThioGlo1 CoA-SH fluorescence; Potency, µM (highest dose often 58.9 µM), most hits filed as inhibitors; AID 504327; Q92830
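Compounds, pin-transferred from DMSO stocks, meet 20nM GCN5L2 for 15 min before the reaction begins with H3(1-25) peptide (75uM) and acetyl-CoA (70uM). Thiol-reactive ThioGlo1 reports CoA release over 20 min at room temperature.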
DT40 TDP1 CPT: growth inhibition of DT40 Tdp1-/-;hTDP1 cells with camptothecin (screen for TDP1 inhibitors); 420,000 compounds, 12% hits; Potency, µM (titrated, usually from 46.2 µM), most hits filed as inhibitors; chicken DT40 Tdp1-/-;hTDP1 cells + 20 nM CPT, ATP luminescence, 48 h; also: nearly all actives have a fitted effect of over 55% in size
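Chicken DT40 Tdp1-/- cells complemented with human TDP1, 400 cells/well, exposed to compounds plus 20 nM camptothecin for at least 48 h at 37 C; viability read as ATP content by CellTiter-Glo luminescence.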
TDP1 inh: inhibitors of human tyrosyl-DNA phosphodiesterase TDP1; Q9NUW8; recombinant TDP1, AlphaScreen DNA substrate cleavage; Potency, µM (titrated, usually from 130 µM), hits mostly inhibitors; 350,000 compounds, 0.28% hits; AID 485290; also: nearly all actives have a fitted effect of over 40% in size
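Here, a 5' biotin and 3' phosphotyrosine-FITC DNA oligonucleotide reports Tdp1 activity: intact substrate bridges AlphaScreen beads, while cleavage leaves a 3' phosphate and drops signal. All incubations at room temperature.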
PLK1 PBD block: PLK1 (human) polo-box domain binding inhibition | P53350 | AID 720504 | 360,000 compounds, 2.8% hits | Potency, µM, most hits filed as inhibitors | Plk1 PBD binding of FITC phosphopeptide, fluorescence polarization; also: series mostly up to about 57 µM; nearly all actives have a fitted effect of over 65% in size
DT40 TDP1 no CPT: qHTS for Inhibitors of human tyrosyl-DNA phosphodiesterase 1 (TDP1): qHTS in cells in absence of CPT; DT40 Tdp1-/- hTDP1 cells, no CPT, ATP luminescence, 48 h; Potency, µM (titrated, usually from 46.2 µM), actives largely listed as inhibitors; 420,000 compounds, 15% hits; also: nearly all actives have a fitted effect of over 55% in size
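Cells were dispensed at 400 per well, compounds added by pin tool, plates incubated ≥48 hr at 37 °C, then CellTiter-Glo added for 30 min at room temperature before luminescence reading. Line: DT40 Tdp1-/- complemented with hTDP1; camptothecin omitted.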
VDR inh: vitamin D3 receptor (human) inhibition; P11473; VDR-SRC2-3 peptide fluorescence polarization, 2 h; Potency, µM, hits mostly inhibitors; 400,000 compounds, 0.93% hits; AID 504847
Target sequence (P11473 whole entry, looked up): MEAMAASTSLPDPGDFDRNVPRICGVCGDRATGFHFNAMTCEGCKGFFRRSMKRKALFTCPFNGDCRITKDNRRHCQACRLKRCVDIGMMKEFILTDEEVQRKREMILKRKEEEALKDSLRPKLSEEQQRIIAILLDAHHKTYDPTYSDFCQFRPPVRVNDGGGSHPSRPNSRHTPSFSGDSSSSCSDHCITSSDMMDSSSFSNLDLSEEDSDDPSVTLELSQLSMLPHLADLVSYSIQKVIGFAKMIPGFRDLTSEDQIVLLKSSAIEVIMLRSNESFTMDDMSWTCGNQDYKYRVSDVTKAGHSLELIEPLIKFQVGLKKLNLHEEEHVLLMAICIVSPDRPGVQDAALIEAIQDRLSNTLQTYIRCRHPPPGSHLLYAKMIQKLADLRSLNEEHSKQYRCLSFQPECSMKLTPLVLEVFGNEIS
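The screen uses fluorescence polarization to detect compounds that interfere with recruitment of the SRC2-3 coactivator peptide to VDR; plates are read after 2 h at room temperature.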
A number is an active result; . = inactive; ? = inconclusive; / = no result shown; ! = a repeat was not active. Compounds with a hit are over-represented: about 18% of the library has one in this group of screens. Calls follow the shape of the dose curve; as a rule, active = well fitted curve in the direction sought with a large enough effect; inconclusive = small, poorly fitted or top-dose-only effect, or another doubt; inactive = no such curve, though single readings can be large; an effect the other way counts as inactive or inconclusive.

SMILES	KAT2A inh	DT40 TDP1 CPT	TDP1 inh	PLK1 PBD block	DT40 TDP1 no CPT	VDR inh
COc1cc2c(c(OC)c1OC)-c1ccc(OC)c(=O)cc1C(NC(C)=O)CC2 (stereo not given)	.	0.018µM	.	.	0.0092µM	.
C=C1C/C(=C\C)C(=O)O[C@@H]2CCN3CC=C(COC(=O)[C@@]1(C)O)[C@H]23	.	/	.	/	/	.
CC1CC2(C)C(=CC1=O)CCC1C3CCC(C)(O)C3(C)CC3OC312 (stereo not given)	/	?	/	.	?	.
O=c1c2ccccc2nc(Cc2ccccc2)n1-c1cccc(O)c1	.	15µM	.	.	21µM	.
CC1([N+](=O)[O-])COP(=O)(Nc2ccc(Cl)cc2)OC1 (stereo not given)	/	?	/	.	?	89µM
C=Cc1ccc(Cn2c(C)c(CNCCc3cc(OC)ccc3OC)c(C(=O)O)c2C)cc1	.	?	.	/	13µM	.
Cc1cccc(C)c1NC(=O)Cn1c(=O)n(CC2CCC(C(=O)NCCc3ccccc3)CC2)c(=O)c2ccccc21 (stereo not given)	.	?	.	/	?	.
CCN1CCN(Cc2cc(Br)cc(Br)c2O)CC1	.	?	.	.	16µM	.
CCCCC[C@H]1CCCCC[C@H](O)C[C@H](O)[C@@H](O)/C=C/C(=O)O1	/	23µM	/	.	21µM	/
CCc1ccc(N2C(=O)NC(=O)/C(=C\c3cccn3CCOc3ccc(C(C)C)cc3)C2=O)cc1	.	20.6µM	.	.	16.4µM	?
COc1cc(CC(C)N)c(OC)cc1I (stereo not given)	.	.	.	.	?	.
COc1ccc(/C=N\N=C(N)N)cc1	.	?	.	.	16µM	.
Cc1ccccc1Cc1c(C)nc2nc(SCC(=O)N3CCC4(CC3)OCCO4)nn2c1C	.	.	.	.	.	.
O=C(NC1CCCCC1)N1Cc2cc(-c3cccc(F)c3)ccc2-n2nncc2C1	/	.	/	.	?	/
COc1cccc(CN2CCC(n3nccc3NC(=O)CCOc3ccccc3)CC2)c1O	/	?	/	.	.	.
C[C@]12[C@H](O)CC3C(CC[C@@H]4C[C@@H](O)CC[C@]34C)[C@@]1(O)CC[C@@H]2C1=CC(=O)OC1 (stereo not given in full)	/	?	.	/	?	/
C[C@@H]1C(=O)O[C@@H]2[C@H](O)C34[C@@H]5OC(=O)C3(O[C@H]3OC(=O)[C@H](O)C34[C@H](C(C)(C)C)[C@H]5O)[C@@]12O (stereo not given in full)	.	.	.	.	.	.
Cc1ccccc1-n1c(O)c(/C=N/NC(=O)c2ccccc2O)c(=O)[nH]c1=S	.	?	/	4.23µM	?	?
CCOc1cc2c(cc1OCC)-n1cccc1C(c1ccc(C(C)C)cc1)NC2 (stereo not given)	.	8.2µM	/	.	7.3µM	.
CCOC(=O)c1sc2ccccc2c1NC(=O)c1coc2ccccc2c1=O	.	?	.	?	?	.
CCCCCCn1c(=O)c(C(=O)Nc2ncccc2C)c(O)c2ccccc21	.	4.11µM	/	.	1.64µM	.
O=C(Nc1ccc(Cl)c(C(F)(F)F)c1)C1CCCN(S(=O)(=O)c2cccc3cccnc23)C1 (stereo not given)	.	7.3µM	.	/	6.5µM	.
COC1/C=C/C=C(\C)Cc2cc(O)c(Cl)c(c2)N(C)C(=O)CC(OC(=O)C(C)C)C2(C)OC2C(C)C2CC1(O)NC(=O)O2 (stereo not given)	/	0.016µM	/	.	0.15µM	.
CCOc1ccc(NS(=O)(=O)c2ccc(Cl)c(N=Nc3c(O)[nH]c(=S)[nH]c3=O)c2)cc1Br	/	.	/	?	?	/
CCCCCn1c(=O)c(C(=O)Nc2nc(CC(=O)OCC)cs2)c(O)c2ccccc21	.	4.11µM	.	.	4.61µM	.
SMILES	KAT2A inh	DT40 TDP1 CPT	TDP1 inh	PLK1 PBD block	DT40 TDP1 no CPT	VDR inh
COc1c(C)cc(C(=O)C2CCCN(Cc3cnc(C)s3)C2)cc1C (stereo not given)	.	?	/	.	25.9µM	.
COc1ccccc1NC1(C#N)CCCCC1	.	.	.	.	.	.
CN1C(=O)C(=Cc2cn(CC#N)c3ccccc23)C(=O)N(C)C1=O	.	.	/	1.2µM	.	.
CCC(C)(C)O	.	/	.	/	/	.
Cc1nn(C(C)(C)C)c(C)c1/C=N/OC(=O)Nc1ccc(Cl)c(Cl)c1	.	15µM	.	.	16µM	.
CCOP(=O)(OCC)C1(O)C(=O)Nc2ccc(Br)cc21 (stereo not given)	.	?	.	.	16µM	.
CC(N)(COP(=O)(O)Oc1ccccc1)C(=O)O (stereo not given)	.	.	.	/	.	.
CC(Oc1ccc(Cl)cc1Cl)C(=O)Nc1ccc(S(=O)(=O)Nc2cnc3ccccc3n2)cc1 (stereo not given)	.	?	.	13µM	26µM	.
O=c1c2ccccc2nc(/C=C\c2ccc(F)cc2)n1-c1ccccc1F	.	23µM	.	/	?	.
CCN(CCO)c1ccc(N=Cc2c(O)n(C)c(=S)[nH]c2=O)cc1	.	12µM	?	.	10µM	.
CC[C@@H](C(=O)[C@@H](C)[C@@H](O)[C@H](C)[C@@H]1O[C@@H]([C@@H](CC)C(=O)O)CC[C@@H]1C)[C@H]1O[C@]2(C=C[C@@H](O)[C@]3(CC[C@@](C)([C@H]4CC[C@](O)(CC)[C@H](C)O4)O3)O2)[C@H](C)C[C@@H]1C	/	0.58µM	/	.	0.52µM	.
O=C(Oc1ccccc1)N1CCC2(CCN(Cc3ccncc3)CC2)CC1	.	.	/	/	?	.
CCn1c(O)c(C(c2ccccn2)c2c(O)n(CC)c(=S)[nH]c2=O)c(=O)[nH]c1=S	.	.	/	.	.	.
COC(=O)C1=C(c2cccc(C#N)c2)C[C@@H]2CC[C@H]1N2C(=O)N1CCC(C)CC1	.	16µM	.	.	23µM	.
CC(=O)Nc1ccc(S(=O)(=O)N2Cc3ccccc3-n3nncc3C2)cc1	/	14.6µM	/	.	14.6µM	/
COC(=O)c1cn(Cc2ccc(F)cc2)c2ccccc12	/	?	/	.	.	/
OCCNCCc1c[nH]c2ccc(OCc3ccccc3)cc12	.	.	/	.	?	.
CCOC(=O)Cn1cc(C=C2C(=O)N(C)C(=O)N(C)C2=O)c2ccccc21	.	.	/	?	.	.
O=C(Oc1ccccc1)N1CCC2(CCCN(C(c3ccccc3)c3ccccc3)C2)CC1	.	.	/	/	.	.
O=c1[nH]c2ccccc2n1C1CCN(C(c2cc3ccccc3o2)c2nnnn2-c2ccc3c(c2)OCCO3)CC1 (stereo not given)	/	?	/	.	15µM	/
COc1cc2[nH]c(C(=O)N3CCC4(CC3)OCCO4)cc2c(OC)c1OC	.	.	.	.	.	.
COc1c(C)cc(C(=O)C2CCCN(Cc3ccccn3)C2)cc1C (stereo not given)	.	?	.	.	18.4µM	.
C[C@]12CC[C@H](N)CC1=CCC1C2CC[C@@]2(C)C1CC[C@@H]2O (stereo not given in full)	.	18µM	.	.	?	.
